Data from PubChem BioAssay.
Active and inactive are the calls of the source.

Columns and labels:
Albumin (Bos taurus) = Albumin (Bos taurus) (UniProt P02769); experiment: compounds binding labelled BSA control protein – biochemical, small-molecule microarray, Alexa647 label, 635/667 nm fluorescence, artefact control for SMM control protein annotation, profiling panel (AID 1118); settings: BSA-A647 binding, fluorescence 635 nm, higher = more signal;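 further: score merges 667 nm emission intensity and signal-to-noise per printed compound spot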
[1] = probe aXIP binding to arrayed compounds – biochemical, NeuroSMM set, 635/667 nm fluorescence, primary screen (AID 1119); settings: small-molecule microarray, higher = more signal, called active from +8 up or from −8 down;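 further: probe is the protein aXip251-270 applied at 1 µg/mL to compound-printed slides; binding of probe to printed compounds measured as 667 nm fluorescence plus signal to noise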
[2] = probe aNOTCH3 binding on compound microarray – biochemical, small-molecule microarray, 635/667 nm fluorescence, primary screen (AID 1120); settings: higher = more signal;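 further: probe is a biotin-tagged antibody raised against NOTCH3 rather than NOTCH3 protein; score merges spot fluorescence near 667 nm with spot signal to noise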
[3] = probe aNOTCH2 binding on compound microarray – biochemical, small-molecule microarray, 635/667 nm fluorescence, primary screen (AID 1121); settings: higher = more signal;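 further: score merges feature fluorescence read at 667 nm with its signal to noise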
[4] = molecular target: Carbonic anhydrase 2 (Homo sapiens) (UniProt P00918); experiment: compounds binding carbonic anhydrase 2 – biochemical, small-molecule microarray, Alexa647-labelled CAII, profiling panel (AID 1122); settings: CAII-A647 binding fluorescence, higher = more signal
[5] = COS7 lysate on small-molecule microarray, probe aHis, 635 nm (AID 1123); settings: COS7 cell lysate, fluorescence, higher = more signal;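 further: z-score combines 667nm fluorescence intensity with signal-to-noise per printed compound spot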
[6] = probe aLAP1 signal on lysate-treated microarray – cell lysate, small-molecule microarray, COS7 lysate, primary screen (AID 1124); settings: probe aLAP1, fluorescence, higher = more signal;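 further: lysate comes from COS7 cells expressing LAP1 and is applied at 0.3 µg/mL; score merges spot fluorescence near 667 nm with signal-to-noise over triplicate slides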
Sam68 (KHDRBS1) = experiment: compounds binding KHDRBS1 protein – biochemical, small-molecule microarray, 635 nm fluorescence, primary screen (AID 1125); settings: higher = more signal;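 further: score merges 667 nm channel intensity with signal to noise over triplicate slides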
[7] = system: Chordin-like protein 2 (CHRDL2); experiment: compounds binding chordin-like 2 – biochemical, small-molecule microarray, 635 nm fluorescence, primary screen (AID 1126); settings: fluorescence 635 nm, higher = more signal;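 further: printed compound slides probed with Chrdl2 protein at 4 µg/mL for 1 h at 4 C; score merges 667 nm emission intensity with signal to noise over three replicate slides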
[8] = molecular target: Concanavalin-A (Canavalia ensiformis) (UniProt P02866); experiment: compounds binding concanavalin A lectin – biochemical, small-molecule microarray, Alexa647 label, 635 nm, artefact control for SMM control protein annotation, primary screen (AID 1127); settings: ConA-A647 binding fluorescence, higher = more signal;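 further: z combines 667 nm emission intensity with signal-to-noise across three replicate slides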
Concanavalin-A (Canavalia ensiformis), sequence (P02866 whole entry, looked up): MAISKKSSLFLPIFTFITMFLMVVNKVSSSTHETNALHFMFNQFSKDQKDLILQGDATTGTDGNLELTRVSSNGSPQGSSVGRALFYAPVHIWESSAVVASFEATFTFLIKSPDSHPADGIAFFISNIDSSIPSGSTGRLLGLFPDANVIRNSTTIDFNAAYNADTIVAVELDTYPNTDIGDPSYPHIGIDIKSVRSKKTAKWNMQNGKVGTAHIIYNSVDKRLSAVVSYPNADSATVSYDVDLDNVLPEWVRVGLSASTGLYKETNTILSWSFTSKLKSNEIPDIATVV

Albumin (Bos taurus), sequence (P02769 whole entry, looked up): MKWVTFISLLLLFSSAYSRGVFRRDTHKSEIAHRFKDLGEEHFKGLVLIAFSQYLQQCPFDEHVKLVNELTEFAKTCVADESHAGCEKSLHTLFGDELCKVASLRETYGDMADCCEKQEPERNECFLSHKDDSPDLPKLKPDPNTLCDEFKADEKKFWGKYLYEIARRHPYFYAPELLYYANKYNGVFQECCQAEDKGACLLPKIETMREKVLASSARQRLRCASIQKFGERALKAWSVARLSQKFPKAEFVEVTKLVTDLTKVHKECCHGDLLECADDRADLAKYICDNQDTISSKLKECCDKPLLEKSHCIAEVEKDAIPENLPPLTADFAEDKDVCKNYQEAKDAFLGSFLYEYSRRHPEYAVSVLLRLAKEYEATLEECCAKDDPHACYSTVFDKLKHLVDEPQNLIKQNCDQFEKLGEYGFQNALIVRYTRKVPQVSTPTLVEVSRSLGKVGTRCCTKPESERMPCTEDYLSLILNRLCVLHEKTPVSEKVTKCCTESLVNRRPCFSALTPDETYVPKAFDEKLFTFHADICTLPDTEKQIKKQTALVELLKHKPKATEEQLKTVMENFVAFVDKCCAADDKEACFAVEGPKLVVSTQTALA

Row | Structure (SMILES) | composite z-score (Albumin (Bos taurus)) | composite Z-score [1] | composite z-score [2] | composite z-score [3] | composite z-score [4] | composite z-score [5] | composite z-score [6] | composite z-score (Sam68 (KHDRBS1)) | composite z-score [7] | composite z-score [8]
1 | O=C1OCC=C[C@H]2OC34C=CCN(c5ccc6ccccc6c5)C(=O)[C@H]3N(CCCCCCO)C(=O)[C@@H]4[C@@H]12 (stereo not given in full) | 0.39 | 0.164 (inactive) | -0.241 | -0.0472 | 0.837 | 0.818 | 0.941 | -1.42 | -0.677 | -0.486
2 | COc1ccc(C#Cc2ccc3c(c2)[C@]2(C(=O)N3)[C@H](c3ccccc3OCCO)N3[C@H](c4ccccc4)[C@H](c4ccccc4)OC(=O)[C@H]3[C@@H]2C(=O)O)cc1 | 0.702 | -0.274 (inactive) | 0.671 | 0.114 | 0.473 | 2.27 | 0.649 | 1.3 | -0.0011 | 1.15
3 | O=C1c2ccccc2[C@@]2(Cc3ccccc3N(CC(F)(F)F)C2=O)[C@H](c2ccc(CO)cc2)N1Cc1ccccc1Cl | -0.465 | 0.142 (inactive) | -0.191 | -0.228 | -0.227 | -0.0414 | -0.153 | 0.428 | 0.929 | 0.409
4 | COC(=O)c1c(CC[C@@H](CO)NC(=O)N2CCC[C@H]2Cn2cc(-c3ccccn3)nn2)oc(C(C)=O)c1C(=O)OC | 0.453 | 0.294 (inactive) | -0.118 | -0.171 | 0.428 | 0.043 | 0.274 | 0.882 | -0.394 | 0.419
5 | COCCOC(=O)N1C(=O)[C@@]2(c3cc(C#CCCO)ccc31)[C@H](C(=O)N1CCN(c3ncccn3)CC1)[C@H]1C(=O)O[C@H](c3ccccc3)[C@H](c3ccccc3)N1[C@@H]2c1ccccc1OCCO | 0.922 | -0.07 (inactive) | 0.195 | -0.134 | 0.582 | 1.76 | 0.186 | 1.31 | 0.207 | 1.14
6 | C=C(C)C1C(=C)CN([C@H](CO)c2ccccc2)C1=O (stereo not given in full) | 0.16 | 1.66 (inactive) | -0.0967 | -0.133 | -0.0056 | -0.583 | -0.133 | -0.245 | 0.117 | -0.844
7 | COC(=O)[C@@]1(Cc2ccc(OC)cc2)[C@H]2c3cc(C(=O)N4CCCC4)n(Cc4ccc(OC)c(OC)c4)c3C[C@H]2CN1C(=O)c1ccccc1 | 1.08 | 0.983 (inactive) | 1.28 | 0.852 | 0.592 | 2.74 | 0.601 | 1.3 | 0.206 | 1.14
8 | C=CCC(OC(C)=O)[C@@H]1[C@@H](N(Cc2ccc(-c3cccc(C(F)(F)F)c3)o2)C(=O)c2ccc(-c3ccccc3)cc2)c2cc(OCCCO)ccc2N1C(=O)c1ccc(-c2ccccc2)cc1 (stereo not given in full) | 0.0046 | 0.111 (inactive) | -0.0957 | -0.126 | -0.0098 | 0.0291 | -0.128 | -0.197 | -0.0179 | -0.639
9 | C=CCOC(=O)[C@H]1[C@@H]2C(=O)O[C@@H](c3ccccc3)[C@@H](c3ccccc3)N2[C@@H](c2ccc(OCCOC(=O)[C@@H]3C[C@@H]4C(=O)N5CCC[C@H]5C(=O)N4[C@@H]3c3cccc(OCCO)c3)cc2)[C@]12C(=O)Nc1ccccc12 | -0.292 | 0.594 (inactive) | 0.336 | 0.0087 | 0.192 | 1.73 | 0.383 | 1.29 | 0.902 | 1.17
10 | O=C1NC(=O)C2C1C=CC(C(O)c1ccccc1)N2Nc1ccc(Cl)cc1Cl (stereo not given) | 0.885 | -0.199 (inactive) | 0.405 | -0.0974 | 0.574 | 3.18 | 1.23 | 1.33 | -0.238 | 1.1
11 | COCCCN1C(=O)[C@@]2(Cc3ccccc31)c1ccccc1C(=O)N(Cc1ccccc1C(F)(F)F)[C@H]2c1ccc(CO)cc1 | -0.857 | 0.225 (inactive) | -0.401 | 0.402 | 0.138 | -0.176 | -0.395 | 1 | 1.09 | 0.961
12 | O=C1NC(=O)C2C1C=CC(C(O)c1cccc3ccccc13)N2Nc1ccccn1 (stereo not given) | 0.421 | 0.0886 (inactive) | 0.138 | -0.0966 | 0.553 | 0.296 | 0.447 | 0.0488 | 0.394 | 0.506
13 | CC(C)(C)OC(=O)CC[C@@]12N=C(c3ccc(OCCCO)cc3)O[C@@H]1c1ccccc1N(CCS(=O)(=O)c1ccccc1)C2=O | -0.458 | 0.733 (inactive) | 0.106 | -0.179 | 0.73 | 1.59 | 0.184 | 0.461 | 0.623 | 1.14
14 | CC1(C)[C@@H]2CC(C(O)C3C=CC4C(=O)N(c5ccccc5)C(=O)C4N3Nc3ccccc3)=C[C@H]1C2 (stereo not given in full) | 0.566 | -0.212 (inactive) | -0.0144 | 0.0127 | 0.408 | 1.61 | 0.322 | 0.031 | 0.684 | 0.566
15 | Cc1ccc(S[C@]2(C(=O)NCC(F)(F)F)CC(=O)N(C(C)C)[C@@H]2c2ccc(CO)cc2I)cc1 | -0.667 | 0.314 (inactive) | -0.276 | -0.0557 | 0.742 | 0.506 | 0.106 | -0.749 | -0.445 | -0.967
16 | CN(C)CCCC[C@@H]1NC(=O)[C@H]2C[C@@H](C(=O)NCCCCCNC(=O)CS)[C@@H](c3cccc(OCCO)c3)N2C1=O | 0.816 | -0.114 (inactive) | -0.239 | -0.175 | 0.661 | 1.67 | 0.0827 | 1.03 | 0.651 | 0.612

Row | Structure (SMILES) | composite z-score (Albumin (Bos taurus)) | composite Z-score [1] | composite z-score [2] | composite z-score [3] | composite z-score [4] | composite z-score [5] | composite z-score [6] | composite z-score (Sam68 (KHDRBS1)) | composite z-score [7] | composite z-score [8]
17 | C=CCC(OC(C)=O)[C@@H]1[C@@H](N(Cc2ccc(-c3cccc(C(F)(F)F)c3)o2)C(=O)Cc2ccc(F)cc2)c2cc(OCCCO)ccc2N1C(=O)Cc1ccc(OC)cc1 (stereo not given in full) | -0.0141 | -0.105 (inactive) | -0.0918 | -0.124 | -0.498 | -1 | -0.348 | -3.75 | 0.149 | -1.29
18 | COc1ccc(COC2OC[C@]3(C)[C@H]4C5=C(CN3C(=O)OC(C)(C)C)[C@H](C)C(CO)C(CO)C5CC[C@@H]24)cc1 (stereo not given in full) | 0.73 | 0.086 (inactive) | 0.339 | 0.191 | 0.513 | 0.814 | 0.846 | 0.567 | -0.888 | 0.927
19 | O=C(O)[C@@]1(CCS(=O)(=O)c2ccccc2)COC(c2ccc(OCCCO)cc2)=N1 | -0.344 | 0.714 (inactive) | -0.15 | -0.108 | 0.815 | 1.63 | 0.0237 | -0.39 | -0.724 | -0.0647
20 | COC(=O)[C@@]1(Cc2ccccc2)[C@H]2c3cc(C(=O)N4CCCC4)n(CC4CC4)c3C[C@H]2CN1C(=O)c1ccccc1 | 0.946 | 1.02 (inactive) | 1.13 | 0.389 | 0.641 | 2.89 | 0.114 | 1.3 | -0.311 | 0.818
21 | CCCCC(=C=CC[C@@H](O)c1ccccc1OCCO)CCO | 0.694 | 0.35 (inactive) | -0.0321 | -0.0928 | 0.726 | 1.1 | 0.257 | 0.0301 | -0.638 | -0.382
22 | O=C1OCCC/C=C\[C@H]2OC34C=CCN(CCN5CCOCC5)C(=O)[C@H]3N(CCCO)C(=O)[C@@H]4C12 (stereo not given in full) | -0.843 | 0.546 (inactive) | -0.182 | -0.178 | 0.888 | 3.72 | 1.6 | -0.284 | -0.575 | 0.167
23 | CC(C)N1C(=O)c2ccccc2[C@](C)(C(=O)NCc2ccccc2)[C@@H]1c1ccc(CO)cc1 | 0.182 | 1.32 (inactive) | -0.245 | -0.0323 | 0.703 | -0.129 | 0.967 | -0.484 | -0.798 | -0.866
24 | CCCN1C(=O)[C@]2(CCS(=O)(=O)c3ccccc3)N=C(c3ccc(OCCCO)cc3)O[C@@H]2c2ccccc21 | 0.414 | -0.0745 (inactive) | -0.0328 | -0.0995 | 0.276 | 1.15 | -0.031 | 1.29 | 0.359 | 0.414
25 | COCCOC(=O)N1C(=O)[C@@]2(c3cc(C#CC4=CCCCC4)ccc31)[C@H](C(N)=O)[C@H]1C(=O)O[C@H](c3ccccc3)[C@H](c3ccccc3)N1[C@@H]2c1ccc(OCCO)cc1 | 0.588 | 0.362 (inactive) | -0.315 | -0.259 | 0.348 | 0.763 | 0.481 | 1.3 | 0.0151 | 0.459
26 | O=C1OCCC/C=C\[C@H]2OC34C=CCN(Cn5nnc6ccccc65)C(=O)[C@H]3N(CCCCCCO)C(=O)[C@@H]4C12 (stereo not given in full) | -0.265 | 0.236 (inactive) | -0.262 | -0.101 | 0.652 | 2.13 | -0.368 | 0.839 | -1.25 | -0.472
27 | COc1ccc(C(O)C2C=CC3C(=O)NC(=O)C3N2Nc2ccccn2)cc1 (stereo not given) | -0.131 | 0.841 (inactive) | 0.0256 | 0.0308 | 0.482 | 1.39 | 0.348 | -0.183 | 1 | -0.0999
28 | O=C1NC(=O)C2C1C=CC(C(O)C(c1ccccc1)c1ccccc1)N2Nc1ccc(Cl)cc1Cl (stereo not given) | 0.766 | -0.713 (inactive) | 0.263 | 0.0409 | 0.584 | 1.84 | 0.0766 | 0.993 | -0.483 | 0.788
29 | COCCCNC(=O)[C@@]1(Cc2ccccc2N=[N+]=[N-])N=C(c2ccc(OCCCO)cc2)O[C@H]1c1ccccc1N=[N+]=[N-] | 0.964 | 0.328 (inactive) | 0.386 | 0.149 | 0.58 | 2.76 | 0.889 | 1.29 | -0.0927 | 1.1
30 | COc1cc2c(cc1OC)CN(C(=O)[C@H]1[C@@H]3C(=O)O[C@@H](c4ccccc4)[C@@H](c4ccccc4)N3[C@@H](c3ccc(O)cc3)[C@]13C(=O)Nc1ccc(C#CCNC(N)=O)cc13)CC2 | -0.176 | -0.136 (inactive) | 0.0397 | -0.165 | 0.169 | 0.103 | 0.523 | -0.0579 | 0.702 | 0.212
31 | CC(=O)N1Cc2ccccc2C[C@@]2(COC(c3ccc(OCCCO)cc3)=N2)C1=O | 0.707 | -0.151 (inactive) | 0.286 | 0.16 | 0.669 | 2.38 | 0.16 | 1.3 | 0.341 | 1.15
32 | COCCOC(=O)N1C(=O)[C@@]2(c3cc(C#Cc4ccc(OC)cc4)ccc31)[C@H](c1ccccc1OCCO)N1[C@H](c3ccccc3)[C@H](c3ccccc3)OC(=O)[C@H]1[C@@H]2C(=O)N1CCN(c2ncccn2)CC1 | 0.322 | 0.179 (inactive) | -0.0288 | -0.131 | 0.336 | 0.572 | 0.141 | 0.866 | 0.0135 | 0.923
